Reference: PubChem BioAssay (NCATS)
“And” between values parts separate entries of the source, which are not always exact repeats. Equal values may be shown once. Inconclusive results are not listed. For some assays here: Entries with a potency or affinity are not part of this list. The source made the active and inactive calls.

Columns and labels:
[1] = qHTS profiling of the MIPE4 collection as inhibitors of Plasmodium falciparum (DD2) proliferation (AID 743345); conditions: P. falciparum Dd2 in erythrocytes, SYBR Green DNA, 72 h; at 28.5 µM (top of the series) unless noted
Procedure, shortened: (§1)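 Parasite DNA was quantified by SYBR Green I fluorescence (ex 485, em 535 nm) after overnight lysis in saponin/Triton buffer at room temperature. Cultures at 0.3% parasitemia and 2.5% hematocrit were first exposed to compound for 72 h at 37 C; signals were normalised to artemisinin (0.29 uM) and vehicle wells.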

[2] = qHTS profiling of the MIPE4 collection as inhibitors of Plasmodium falciparum (DD2) proliferation (Rep 2) (AID 743346); conditions: P. falciparum Dd2 in erythrocytes, SYBR Green DNA, 72 h; at 28.5 µM (top of the series) unless noted
Procedure, shortened: as §1

[3] = Ebola virus entry assay, blue channel fluorescence
[4] = Ebola virus entry assay, green fluorescence channel
[5] = Ebola virus entry assay, ratio channel readout
[6] = Ebola virus entry assay, blue channel fluorescence; remark: listed apart in the source
[7] = Ebola virus entry assay, ratio channel
[8] = Ebola virus entry assay, green channel fluorescence
[9] = Ebola virus entry assay, blue channel fluorescence; remark: listed apart in the source
[10] = qHTS profiling of the MIPE4 collection as inhibitors of Plasmodium falciparum (HB3) proliferation (AID 743347);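 note: plate controls were DMSO vehicle wells for no effect and artemisinin wells for full effect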; conditions: P. falciparum HB3 in erythrocytes, SYBR Green DNA, 72 h; at 28.5 µM (top of the series) unless noted
Procedure, shortened: as §1

[11] = qHTS profiling of the MIPE4 collection as inhibitors of Plasmodium falciparum (3D7) proliferation (AID 743344);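 note: scaled between DMSO vehicle wells and 0.29 µM artemisinin as full inhibition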; conditions: P. falciparum 3D7 in erythrocytes, SYBR Green DNA fluorescence, 72 h; at 28.5 µM (top of the series) unless noted
Procedure, shortened: as §1

[12] = qHTS Assay for Identifying Gametocytocidal Compounds (AID 743244; active = well fitted curve in the direction sought with a large enough effect;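 note: % is set by controls: 0 for no effect and ±100 for the full control effect; actives lower the fluorescent signal which means gametocytes are killed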); conditions: P. falciparum 3D7 stage III-V gametocytes, alamarBlue, 72 h; max response: stronger effect = lower value
Procedure, shortened: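 Viability read-out was resazurin reduction (alamarBlue, 24 h) measured at Ex 525/Em 598 nm. Beforehand, late-stage (III-V) 3D7 P. falciparum gametocytes at 20,000 cells/well were incubated with compound 72 h at 37C under 5% CO2.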

[13] = biological target: T1, Hexokinase-4 (Homo sapiens) + Glucokinase regulatory protein (Homo sapiens) (UniProt P35557+Q14397); assay: qHTS assay for inhibitors of recombinant human GCK-GKRP interaction: Diaphorase-coupled assay (AID 743205; active = well fitted curve in the direction sought with a large enough effect)
Procedure, shortened: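 25 mM Hepes pH 7.6, 5 mM glucose, 0.4 mM ATP, 4 U/ml G6PDH; 10 nM each GST-GCK/FLAG-GKRP. Kinetic fluorescence read, 1/min × 30 min. Normalized: DMSO ± enzyme = max/min.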

[14] = biological target: T1, Hexokinase-4 (Homo sapiens) + Glucokinase regulatory protein (Homo sapiens); assay: qHTS assay for inhibitors of recombinant human GCK-GKRP interaction: ADP-Glo assay (AID 743206; active = well fitted curve in the direction sought with a large enough effect;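 note: plate controls were DMSO plus enzyme for no effect and no enzyme for full effect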)
Procedure, shortened: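 Pin-transferred compounds meet a 15 nM GST-GCK/15 nM FLAG-GKRP/2 uM S6P mix (dispense concentrations). ATP is then added to 0.4 mM final with 5 mM glucose, and the reaction runs 60 min at room temperature. ADP is quantified luminescently.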

[15] = biological target: T1, Hexokinase-4 (Homo sapiens) + Glucokinase regulatory protein (Homo sapiens); assay: qHTS assay for inhibitors of recombinant human GCK-GKRP interaction: HTRF assay (AID 743207; active = well fitted curve in the direction sought with a large enough effect;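 note: 0% = DMSO with GCK present and -100% = DMSO wells lacking GCK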)
Procedure, shortened: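 5 nM GST-GCK + 5 nM FLAG-GKRP + 2 uM S6P, pH 7.1 buffer (25 mM Hepes, 2 mM MgCl2, 25 mM KCl, 1 mM DTT, Tween/BSA); pin-transferred cpd; anti-FLAG XL665/anti-GST K; 60 min RT; HTRF.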

T1 sequence (P35557 whole entry, looked up): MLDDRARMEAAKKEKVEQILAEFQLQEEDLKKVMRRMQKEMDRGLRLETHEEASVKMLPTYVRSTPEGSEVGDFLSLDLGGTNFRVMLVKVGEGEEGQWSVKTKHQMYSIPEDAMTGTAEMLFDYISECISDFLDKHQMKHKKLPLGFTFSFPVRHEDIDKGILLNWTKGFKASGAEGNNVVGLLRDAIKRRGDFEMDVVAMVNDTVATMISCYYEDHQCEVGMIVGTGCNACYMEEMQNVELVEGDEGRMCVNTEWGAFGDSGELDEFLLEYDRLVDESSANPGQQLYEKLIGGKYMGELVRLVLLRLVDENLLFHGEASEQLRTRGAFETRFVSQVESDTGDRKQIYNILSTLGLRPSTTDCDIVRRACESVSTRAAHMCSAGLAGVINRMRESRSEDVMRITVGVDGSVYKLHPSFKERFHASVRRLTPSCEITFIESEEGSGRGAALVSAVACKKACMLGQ
T1 sequence (Q14397 whole entry, looked up): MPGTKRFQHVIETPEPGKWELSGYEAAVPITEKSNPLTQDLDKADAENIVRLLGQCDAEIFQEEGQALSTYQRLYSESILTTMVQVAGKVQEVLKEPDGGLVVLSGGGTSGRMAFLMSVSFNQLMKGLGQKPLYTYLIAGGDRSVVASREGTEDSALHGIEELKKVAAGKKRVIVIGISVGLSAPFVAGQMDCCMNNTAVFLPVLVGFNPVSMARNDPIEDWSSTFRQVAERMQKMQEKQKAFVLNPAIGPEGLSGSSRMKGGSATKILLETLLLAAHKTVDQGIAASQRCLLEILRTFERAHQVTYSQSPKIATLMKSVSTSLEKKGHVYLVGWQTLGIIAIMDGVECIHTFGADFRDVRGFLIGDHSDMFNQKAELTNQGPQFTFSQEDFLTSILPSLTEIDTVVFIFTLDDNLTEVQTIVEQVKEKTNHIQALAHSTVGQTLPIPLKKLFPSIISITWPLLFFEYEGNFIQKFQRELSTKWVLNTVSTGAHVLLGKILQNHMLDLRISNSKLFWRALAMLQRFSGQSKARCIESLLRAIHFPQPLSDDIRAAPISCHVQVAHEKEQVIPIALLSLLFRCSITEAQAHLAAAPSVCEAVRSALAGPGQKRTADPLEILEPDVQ

CCC1(C)CC(=O)NC1=O (configuration not stated)
111%: parasite growth remaining, % of DMSO control (lower = more inhibition) [1]
inactive: outcome [3] | outcome [4] | outcome [5] | outcome [6] | outcome [7] | outcome [8] | outcome [9]
96.3%: parasite growth, % of control (lower = inhibition) [2]

CN/C(=C\[N+](=O)[O-])NCCSCc1csc(CN(C)C)n1
inactive: outcome [3] | outcome [4] | outcome [5] | outcome [8] | outcome [9]

O=C1CN(/N=C/c2ccc([N+](=O)[O-])o2)C(=O)N1
inactive: outcome [3] | outcome [4] | outcome [5] | outcome [6] | outcome [8] | outcome [9]

O=C(N[C@H](CO)[C@H](O)c1ccc([N+](=O)[O-])cc1)C(Cl)Cl
inactive: outcome [3] | outcome [4] | outcome [5] | outcome [7] | outcome [8] | outcome [9]

S=c1nc[nH]c2nc[nH]c12
inactive: outcome [3] | outcome [4] | outcome [5] | outcome [8] | outcome [9]

CCN1CC(CCN2CCOCC2)C(c2ccccc2)(c2ccccc2)C1=O (configuration not stated)
inactive: outcome [3] | outcome [4] | outcome [5] | outcome [7] | outcome [8] | outcome [9]

CC(C)[C@H](N)C(=O)OCCOCn1cnc2c(=O)[nH]c(N)nc21
102%: growth, % of control [10]
136%: parasite growth, % of control (lower = inhibition) [2]
94%: parasite growth remaining, % of DMSO control (lower = more inhibition) [1]
inactive: outcome [3] | outcome [4] | outcome [5] | outcome [7] | outcome [8] | outcome [9]

Nc1nc(Cl)nc2c1ncn2[C@@H]1O[C@H](CO)[C@@H](O)[C@@H]1F
inactive: outcome [3] | outcome [4] | outcome [5] | outcome [8] | outcome [9]

C#CCN[C@@H]1CCc2ccccc21
inactive: outcome [3] | outcome [4] | outcome [5] | outcome [6] | outcome [7] | outcome [8] | outcome [9]

CC(CCc1ccc(O)cc1)NCCc1ccc(O)c(O)c1 (configuration not stated)
inactive: outcome [3] | outcome [4] | outcome [5] | outcome [8] | outcome [9]

S=P(N1CC1)(N1CC1)N1CC1
inactive: outcome [3] | outcome [4] | outcome [5] | outcome [7] | outcome [8] | outcome [9]

CN1C(C(=O)Nc2ccccn2)=C(O)c2ccccc2S1(=O)=O
inactive: outcome [3] | outcome [4] | outcome [5] | outcome [6] | outcome [8] | outcome [9]

COCCCOc1ccnc(CS(=O)c2nc3ccccc3[nH]2)c1C (configuration not stated)
inactive: outcome [3] | outcome [4] | outcome [5] | outcome [6] | outcome [7] | outcome [8] | outcome [9]
83.7%: growth, % of control [10]
74.1%: parasite growth remaining, % of DMSO control (lower = more inhibition) [1]
78.8%: parasite growth, % of DMSO control [11]
63.9%: parasite growth, % of control (lower = inhibition) [2]

C[N+](C)(C)CC(O)CC(=O)[O-] (configuration not stated)
inactive: outcome [3] | outcome [4] | outcome [5] | outcome [8] | outcome [9]

C[C@]12CCC(=O)C=C1CC[C@H]1[C@@H]3CC[C@](O)(C(=O)CO)[C@@]3(C)C[C@H](O)[C@@]12F
inactive: outcome [3] | outcome [4] | outcome [5] | outcome [7] | outcome [8] | outcome [9]

Cn1nnc2c(C(N)=O)ncn2c1=O
inactive: outcome [3] | outcome [4] | outcome [5] | outcome [8] | outcome [9]

CCS(=O)(=O)CCn1c([N+](=O)[O-])cnc1C
inactive: outcome [3] | outcome [4] | outcome [5] | outcome [6] | outcome [8] | outcome [9]

Nc1ccc(S(=O)(=O)c2ccc(N)cc2)cc1
inactive: outcome [3] | outcome [4] | outcome [5] | outcome [6] | outcome [8] | outcome [9]

Cc1noc(NS(=O)(=O)c2ccc(N)cc2)c1C
inactive: outcome [3] | outcome [4] | outcome [5] | outcome [8] | outcome [9]

NC(=O)N1c2ccccc2C=Cc2ccccc21
inactive: outcome [3] | outcome [4] | outcome [5] | outcome [7] | outcome [8] | outcome [9]

NS(=O)(=O)c1cc2c(cc1C(F)(F)F)NC(Cc1ccccc1)NS2(=O)=O (configuration not stated)
inactive: outcome [3] | outcome [4] | outcome [5] | outcome [6] | outcome [7] | outcome [8] | outcome [9]

CC[C@H]1OC(=O)[C@H](C)[C@@H](O[C@H]2C[C@@](C)(OC)[C@@H](O)[C@H](C)O2)[C@H](C)[C@@H](O[C@@H]2O[C@H](C)C[C@H](N(C)C)[C@@H]2O)[C@](C)(O)C[C@@H](C)CN(C)[C@H](C)[C@@H](O)[C@]1(C)O
active: AC50 [3] 2510 nM | AC50 [5] 2520 nM
inactive: outcome [4] | outcome [8]

Nc1ccc(C(=O)O)c(O)c1
inactive: outcome [3] | outcome [4] | outcome [5] | outcome [8] | outcome [9]

C=CCC1([C@H](C)CCC)C(=O)NC(=O)NC1=O
inactive: max response [12] -4.95% | outcome [3] | outcome [4] | outcome [5] | outcome [6] | outcome [8] | outcome [9]

NC(N)=Nc1nc(CSCC/C(N)=N/S(N)(=O)=O)cs1
inactive: outcome [3] | outcome [4] | outcome [5] | outcome [8] | outcome [9]

CC(C)N(CCC(C(N)=O)(c1ccccc1)c1ccccn1)C(C)C (configuration not stated)
105%: parasite growth, % of DMSO control [11]
inactive: outcome [13] | outcome [14] | outcome [15] | max response [12] 11.9% and -6.08% and 19.7% | outcome [3] | outcome [4] | outcome [5] | outcome [7] | outcome [8] | outcome [9]
100%: parasite growth remaining, % of DMSO control (lower = more inhibition) [1]
95.7%: growth, % of control [10]
42.5%: parasite growth, % of control (lower = inhibition) [2]
